Residue numbers refer to the chain shown, from its start.

Common to all, as to assay: PBM; 200 nM protein, PBS
Common to all, as to conditions: dsDNA, one strand shown

One test addresses ALX4 (Homo sapiens, UniProt Q9H161 200-286).
The target of test [1] is T1, PAX4 (Homo sapiens, UniProt O43316 9-242, R200K).
T1 sequence: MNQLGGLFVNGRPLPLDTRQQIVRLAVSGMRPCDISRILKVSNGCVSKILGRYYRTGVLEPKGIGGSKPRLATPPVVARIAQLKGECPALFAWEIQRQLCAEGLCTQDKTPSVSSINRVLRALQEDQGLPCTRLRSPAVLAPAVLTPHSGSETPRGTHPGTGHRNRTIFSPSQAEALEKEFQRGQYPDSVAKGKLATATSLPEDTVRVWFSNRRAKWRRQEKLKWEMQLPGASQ

Test [2] deals with PRRX1 (Homo sapiens, UniProt P54821 80-166, F113S).
The target of test [3] is T2, VENTX (Homo sapiens, UniProt O95231 78-163, Y115F).
T2 sequence: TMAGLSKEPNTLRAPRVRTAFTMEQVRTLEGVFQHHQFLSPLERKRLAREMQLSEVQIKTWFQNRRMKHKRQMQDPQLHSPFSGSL

Test [4] has as its target T3, PAX4 (Homo sapiens, UniProt O43316 9-242).
T3 sequence: T1 sequence with K192R

Test [5] deals with HOXA2 (Homo sapiens, UniProt O43364 129-215, R185T).
The target in test [6] is T4, PAX4 (Homo sapiens, UniProt O43316 9-242, R200Q).
T4 sequence: T1 sequence with K192Q

Test [7] concerns the target T5, PAX4 (Homo sapiens, UniProt O43316 9-242, F177V).
T5 sequence: T1 sequence with F169V, K192R

Test [8] addresses T6, PAX4 (Homo sapiens, UniProt O43316 9-242, F177Y).
T6 sequence: T1 sequence with F169Y, K192R

The target in test [9] is MSX2 (Homo sapiens, UniProt P35548 130-214, F161Y).
In test [10] the target is VAX1 (Homo sapiens, UniProt Q5SQQ9 86-172, T142I).
For test [11], the target named is HOXA4 (Homo sapiens, UniProt Q00056 201-287, W262F).
The target in test [12] is PRRX1 (Homo sapiens, UniProt P54821 80-166).
For test [13], the target named is HOXA4 (Homo sapiens, UniProt Q00056 201-287, R217L).
In test [14] the target is MSX2 (Homo sapiens, UniProt P35548 130-214).
The target of test [15] is T7, VENTX (Homo sapiens, UniProt O95231 78-163, R121Q).
T7 sequence: T2 sequence with F38Y, R44Q

The target in test [16] is VAX1 (Homo sapiens, UniProt Q5SQQ9 86-172, K157R).
The target of test [17] is HOXA2 (Homo sapiens, UniProt O43364 129-215, R185K).
Chain of HOXA2 (Homo sapiens, UniProt O43364 129-215, R185K) (O43364 129-215 R185K): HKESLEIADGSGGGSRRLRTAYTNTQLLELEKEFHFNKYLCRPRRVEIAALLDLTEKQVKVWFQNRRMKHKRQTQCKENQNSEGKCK

Chain of PRRX1 (Homo sapiens, UniProt P54821 80-166, F113S) (P54821 80-166 F113S): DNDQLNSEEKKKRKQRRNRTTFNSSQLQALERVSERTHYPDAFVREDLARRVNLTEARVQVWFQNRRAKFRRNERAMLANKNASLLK
Chain of MSX2 (Homo sapiens, UniProt P35548 130-214, F161Y) (P35548 130-214 F161Y): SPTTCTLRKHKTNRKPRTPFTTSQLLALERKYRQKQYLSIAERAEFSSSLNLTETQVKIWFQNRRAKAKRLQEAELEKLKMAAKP
Chain of ALX4 (Q9H161 200-286): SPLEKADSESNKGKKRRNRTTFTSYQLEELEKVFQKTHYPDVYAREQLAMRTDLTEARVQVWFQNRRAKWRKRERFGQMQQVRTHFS
Chain of HOXA2 (Homo sapiens, UniProt O43364 129-215, R185T) (O43364 129-215 R185T): as the sequence (O43364 129-215 R185K) above, with K57T counted along it
Chain of PRRX1 (Homo sapiens, UniProt P54821 80-166) (P54821 80-166): as the sequence (P54821 80-166 F113S) above, with S34F counted along it
Chain of VAX1 (Homo sapiens, UniProt Q5SQQ9 86-172, T142I) (Q5SQQ9 86-172 T142I): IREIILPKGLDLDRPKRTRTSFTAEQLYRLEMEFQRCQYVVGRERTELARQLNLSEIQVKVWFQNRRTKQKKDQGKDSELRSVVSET
Chain of MSX2 (Homo sapiens, UniProt P35548 130-214) (P35548 130-214): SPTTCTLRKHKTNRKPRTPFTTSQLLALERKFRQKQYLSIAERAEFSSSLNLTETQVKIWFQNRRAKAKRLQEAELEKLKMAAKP
Chain of VAX1 (Homo sapiens, UniProt Q5SQQ9 86-172, K157R) (Q5SQQ9 86-172 K157R): as the sequence (Q5SQQ9 86-172 T142I) above, with I57T, K72R counted along it
Chain of HOXA4 (Homo sapiens, UniProt Q00056 201-287, W262F) (Q00056 201-287 W262F): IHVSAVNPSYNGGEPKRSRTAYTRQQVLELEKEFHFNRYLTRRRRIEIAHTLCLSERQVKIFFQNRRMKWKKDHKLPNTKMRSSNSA
Chain of HOXA4 (Homo sapiens, UniProt Q00056 201-287, R217L) (Q00056 201-287 R217L): as the sequence (Q00056 201-287 W262F) above, with R17L, F62W counted along it

In the case of AATTAAGC, the binding signal with ALX4 is 13.7 upbm affinity estimate (log intensity, higher = more binding, comparable within an allelic series); with PAX4 [1], 11.7 upbm affinity estimate (log intensity, higher = more binding, comparable within an allelic series); with PRRX1 [2], 11 upbm affinity estimate (log intensity, higher = more binding, comparable within an allelic series); in the test with VENTX [3], 11.5 upbm affinity estimate (log intensity, higher = more binding, comparable within an allelic series); with PAX4 [4] it was 12.2 upbm affinity estimate (log intensity, higher = more binding, comparable within an allelic series); with HOXA2 [5], 12.5 upbm affinity estimate (log intensity, higher = more binding, comparable within an allelic series). In addition, the binding signal was 12 upbm affinity estimate (log intensity, higher = more binding, comparable within an allelic series) with PAX4 [6]; 10.5 upbm affinity estimate (log intensity, higher = more binding, comparable within an allelic series) with PAX4 [7]; 11 upbm affinity estimate (log intensity, higher = more binding, comparable within an allelic series) with PAX4 [8]; 12.9 upbm affinity estimate (log intensity, higher = more binding, comparable within an allelic series) with MSX2 [9]; 12.3 upbm affinity estimate (log intensity, higher = more binding, comparable within an allelic series) in the test with VAX1 [10]; 11.5 upbm affinity estimate (log intensity, higher = more binding, comparable within an allelic series) in the test with HOXA4 [11]. In the test with PRRX1 [12], the binding signal is 13.3 upbm affinity estimate (log intensity, higher = more binding, comparable within an allelic series).
With CAATTATA, the binding signal is 13.8 upbm affinity estimate (log intensity, higher = more binding, comparable within an allelic series) in the test with ALX4; 11.5 upbm affinity estimate (log intensity, higher = more binding, comparable within an allelic series) with PRRX1 [2]; 12 upbm affinity estimate (log intensity, higher = more binding, comparable within an allelic series) with HOXA4 [13]; 14 upbm affinity estimate (log intensity, higher = more binding, comparable within an allelic series) with MSX2 [14]; 13.7 upbm affinity estimate (log intensity, higher = more binding, comparable within an allelic series) with MSX2 [9]; 13.4 upbm affinity estimate (log intensity, higher = more binding, comparable within an allelic series) in the test with PRRX1 [12].
For AATTAGCG, the binding signal was 11.9 upbm affinity estimate (log intensity, higher = more binding, comparable within an allelic series) with VENTX [15]; 13.9 upbm affinity estimate (log intensity, higher = more binding, comparable within an allelic series) with ALX4; 11.8 upbm affinity estimate (log intensity, higher = more binding, comparable within an allelic series) in the test with PAX4 [1]; 11 upbm affinity estimate (log intensity, higher = more binding, comparable within an allelic series) with PRRX1 [2]; 11.6 upbm affinity estimate (log intensity, higher = more binding, comparable within an allelic series) with VENTX [3]; 12.4 upbm affinity estimate (log intensity, higher = more binding, comparable within an allelic series) with PAX4 [4]. Also, the binding signal was 12.6 upbm affinity estimate (log intensity, higher = more binding, comparable within an allelic series) with HOXA2 [5]; 12.3 upbm affinity estimate (log intensity, higher = more binding, comparable within an allelic series) with PAX4 [6]; 10.4 upbm affinity estimate (log intensity, higher = more binding, comparable within an allelic series) with PAX4 [7]; 13.5 upbm affinity estimate (log intensity, higher = more binding, comparable within an allelic series) in the test with MSX2 [14]; 11 upbm affinity estimate (log intensity, higher = more binding, comparable within an allelic series) with PAX4 [8]; 13 upbm affinity estimate (log intensity, higher = more binding, comparable within an allelic series) with MSX2 [9]. Further, the binding signal with VAX1 [10] was 12.4 upbm affinity estimate (log intensity, higher = more binding, comparable within an allelic series); with PRRX1 [12], 13.3 upbm affinity estimate (log intensity, higher = more binding, comparable within an allelic series); with VAX1 [16], 12.5 upbm affinity estimate (log intensity, higher = more binding, comparable within an allelic series).
Regarding CCAATTAG, the binding signal in the test with VENTX [15] was 12.3 upbm affinity estimate (log intensity, higher = more binding, comparable within an allelic series); with ALX4 it was 14.1 upbm affinity estimate (log intensity, higher = more binding, comparable within an allelic series); in the test with PAX4 [1], 11.7 upbm affinity estimate (log intensity, higher = more binding, comparable within an allelic series); in the test with PRRX1 [2] it was 11.2 upbm affinity estimate (log intensity, higher = more binding, comparable within an allelic series); in the test with VENTX [3], 11.9 upbm affinity estimate (log intensity, higher = more binding, comparable within an allelic series); in the test with PAX4 [4], 12.2 upbm affinity estimate (log intensity, higher = more binding, comparable within an allelic series). Moreover, the binding signal with HOXA2 [5] was 12.9 upbm affinity estimate (log intensity, higher = more binding, comparable within an allelic series); with PAX4 [6], 12.2 upbm affinity estimate (log intensity, higher = more binding, comparable within an allelic series); with HOXA2 [17], 13.3 upbm affinity estimate (log intensity, higher = more binding, comparable within an allelic series); with PAX4 [7], 10.4 upbm affinity estimate (log intensity, higher = more binding, comparable within an allelic series); with MSX2 [14], 14 upbm affinity estimate (log intensity, higher = more binding, comparable within an allelic series); with PAX4 [8] it was 10.8 upbm affinity estimate (log intensity, higher = more binding, comparable within an allelic series). Further, the binding signal with MSX2 [9] was 13.7 upbm affinity estimate (log intensity, higher = more binding, comparable within an allelic series); in the test with VAX1 [10] it was 12.6 upbm affinity estimate (log intensity, higher = more binding, comparable within an allelic series); with PRRX1 [12], 13.4 upbm affinity estimate (log intensity, higher = more binding, comparable within an allelic series); with VAX1 [16], 12.9 upbm affinity estimate (log intensity, higher = more binding, comparable within an allelic series).
In the case of AATTAAGT, the binding signal is 13.9 upbm affinity estimate (log intensity, higher = more binding, comparable within an allelic series) with ALX4; 11.6 upbm affinity estimate (log intensity, higher = more binding, comparable within an allelic series) with PAX4 [1]; 11.2 upbm affinity estimate (log intensity, higher = more binding, comparable within an allelic series) with PRRX1 [2]; 12.1 upbm affinity estimate (log intensity, higher = more binding, comparable within an allelic series) with PAX4 [4]; 12.1 upbm affinity estimate (log intensity, higher = more binding, comparable within an allelic series) with HOXA2 [5]; 11.9 upbm affinity estimate (log intensity, higher = more binding, comparable within an allelic series) in the test with PAX4 [6]. Also, the binding signal with HOXA2 [17] was 12.8 upbm affinity estimate (log intensity, higher = more binding, comparable within an allelic series); in the test with PAX4 [7] it was 10.5 upbm affinity estimate (log intensity, higher = more binding, comparable within an allelic series); in the test with MSX2 [14] it was 13.3 upbm affinity estimate (log intensity, higher = more binding, comparable within an allelic series); with PAX4 [8], 10.9 upbm affinity estimate (log intensity, higher = more binding, comparable within an allelic series); with MSX2 [9] it was 12.9 upbm affinity estimate (log intensity, higher = more binding, comparable within an allelic series); with HOXA4 [11], 11.4 upbm affinity estimate (log intensity, higher = more binding, comparable within an allelic series). Moreover, the binding signal with PRRX1 [12] was 13.3 upbm affinity estimate (log intensity, higher = more binding, comparable within an allelic series).
Regarding CCCAGGCG, the binding signal in the test with HOXA2 [5] is 7.06 upbm affinity estimate (log intensity, higher = more binding, comparable within an allelic series); with HOXA2 [17], 10.1 upbm affinity estimate (log intensity, higher = more binding, comparable within an allelic series).

Source of the values: article PMC11006913.
